PubChem BioAssay AID1572 (National Center for Advancing Translational Sciences (NCATS), 2009)
Results filed as inconclusive are left out. A number with no mark means an inactive call. Activity calls are given as the source filed them. The call rests on the fitted dose curve; in most records, active means well fitted curve in either direction with a large enough effect; inconclusive means small, poorly fitted or top-dose-only effect; inactive means flat fitted curve, though single readings scatter.

Test: Total Fluorescence Confirmation Counterscreen for Inhibitors of the Interaction of Thyroid Hormone Receptor and Steroid Receptor Coregulator 2
Settings: Texas Red total fluorescence, TRbeta/SRC2 FP artifact counterscreen; series mostly up to 92.2 µM; total fluorescence change, both ways: at the top concentration
Outline: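 Flags fluorescent or light-absorbing compounds: after 5 hr at ambient temperature, 0.6 uM TRbeta LBD plus 20 nM SRC2 Texas Red (1uM T3, 5% DMSO) read at 555/632 nm; TF = S + 2P from parallel and perpendicular channels.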
For `Nc1cnccc1C(=O)O`, the “total fluorescence change, both ways” value was 11.1%.
In the case of `CCC(NC(=O)Nc1ccc(O)cc1)(C(F)(F)F)C(F)(F)F`, the “total fluorescence change, both ways” value is reported as 8.48%.
In the case of `O=C1CCCC(O)=C1N=Nc1cccc(S(=O)(=O)N2CCOCC2)c1`, the “total fluorescence change, both ways” value is reported as 5.17%.
In the case of `Cc1[nH][nH]c(=O)c1C(c1ccc(-c2ccccc2C(=O)O)o1)c1c(C)[nH][nH]c1=O`, the “total fluorescence change, both ways” value is reported as -3.55%.
With `Cc1nnc(SCC(=O)Nc2ccc(N(C)C)cc2)[nH]c1=O` the “total fluorescence change, both ways” value was 4.51% [at 184 µM].
With `Cn1c(NNC(=O)c2c(F)cccc2F)cc(=O)n(C)c1=O` the “total fluorescence change, both ways” value was 2.85%.
With `COc1ccccc1Nc1cc2ccccc2c(=O)[nH]1` the “total fluorescence change, both ways” value was -10.5%.
In the case of `COc1ccc(-c2nc(CS(=O)CC(=O)NCc3ccccn3)c(C)o2)cc1` (centres undefined), the Potency is reported as 35.5 µM [fluorescent] (active).
In the case of `CC1(C)CC(=O)C(N=Nc2cccc(S(=O)(=O)N3CCOCC3)c2)=C(O)C1`, the “total fluorescence change, both ways” value is reported as -1.25%.
